Only some compounds are listed: those with a hit (about 11% of all), similar ones and a draw of the others.
MCF10A rereplic = induces DNA re-replication in MCF 10a normal breast cells; Potency, µM (series often up to 46.1 µM), for the others: at the highest dose activity, positive = re-replication, most hits filed as activators; MCF 10A DNA re-replication, Hoechst nuclear intensity, 48 h; hit rate 2.9% among 350,000; also: potency is read from the fitted curve at half-maximal effect; % of control where 0% means no effect; nearly all actives have a fitted effect of over 50% in size
IL-1B inflam inh = inhibitors of inflammasome signaling (IL-1 beta secretion). THP-1 LPS/ATP IL-1B secretion, AlphaLISA, 16 h; hits give low values. hit rate 4.7% among 360,000. activity change, % at 57.5 µM. AID 743279; in the data active = activity change below about -50%; inconclusive = mostly about -30% to -49%; also: % is scaled to controls: 0 for no effect and ±100 for the full control effect
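Secreted IL-1B measured by AlphaLISA bead assay after 16 h compound exposure of THP-1 cells; compounds (final up to 57.5 uM) added 1 h before LPS (250 ng/mL) and ATP (1.25 mM) stimulation; lower signal means less secretion.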
SW480 rerep = inducers of DNA re-replication in SW480 colon cancer cells | hit rate 1.8% among 340,000 | SW480 DNA re-replication, Hoechst DNA content imaging, 48 h | Potency, µM (highest dose often 46.1 µM), without a hit: at the top dose re-replication activation, hits mostly activators; also: potency is read from the fitted curve at half-maximal effect; % of control where 0% means no effect; nearly all actives have a fitted effect of over 55% in size
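250 cells/well; 23 nL cpd via pin tool; 48 hr, 37 C, 5% CO2; Hoechst 40 min; imager read of total nuclear intensity, ex 405/em 500-530 nm.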
RORg inh = blocks mouse ROR gamma transcriptional activity. P51450. Potency, µM (series often up to 53.6 µM), for the others: top-dose activity change, negative = inhibition, hits mostly inhibitors. Drosophila S2 Gal4-RORgamma UAS-luciferase reporter, 20 h. hit rate 5.4% among 310,000; also: potency is read from the fitted curve at half-maximal effect; % is scaled to controls: 0 for no effect and ±100 for the full control effect; nearly all actives have a fitted effect of over 60% in size
Target sequence (P51450 whole entry, looked up, the tested form may be a part): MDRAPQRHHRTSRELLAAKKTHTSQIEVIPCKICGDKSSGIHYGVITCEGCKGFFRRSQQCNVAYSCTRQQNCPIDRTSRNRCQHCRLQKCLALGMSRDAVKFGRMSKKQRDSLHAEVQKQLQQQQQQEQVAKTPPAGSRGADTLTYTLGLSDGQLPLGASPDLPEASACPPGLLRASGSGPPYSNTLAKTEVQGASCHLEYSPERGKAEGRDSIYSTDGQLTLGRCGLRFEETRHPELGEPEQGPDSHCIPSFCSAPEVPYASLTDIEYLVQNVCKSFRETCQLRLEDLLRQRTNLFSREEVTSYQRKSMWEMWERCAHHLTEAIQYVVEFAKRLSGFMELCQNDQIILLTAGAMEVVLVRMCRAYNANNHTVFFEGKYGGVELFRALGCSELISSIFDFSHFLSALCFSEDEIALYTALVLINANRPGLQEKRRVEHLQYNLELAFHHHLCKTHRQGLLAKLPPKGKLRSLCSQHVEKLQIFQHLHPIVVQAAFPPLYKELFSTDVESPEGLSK
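ROR gamma transcriptional activity was tracked as Gal4-UAS luciferase output in stably transfected Drosophila Schneider cells, with compound added 1 hr before 700 uM copper sulfate induction and a 20 hr ambient-temperature incubation.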
Gal4-VP16 FLuc = Gal4-VP16 reporter inhibition counter-screen; Drosophila S2 Gal4-VP16 UAS-luciferase, luminescence, 20 h; Potency, µM (highest dose often 53.6 µM), without a hit: top-dose activity, negative = inhibition, most hits filed as inhibitors; hit rate 3.5% among 310,000;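 also: Gal4-VP16 expression switched on by copper sulfate through the metallothionein promoter; potency is read from the fitted curve at half-maximal effect; % is scaled to controls: 0 for no effect and ±100 for the full control effect; nearly all actives have a fitted effect of over 50% in size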
* = called active by the depositor; ? = inconclusive; nt = no result shown; [ ] = remark or other dose. Unless noted, calls follow the shape of the dose curve; as a rule, active = well fitted curve in the direction sought with a large enough effect; inconclusive = small, poorly fitted or top-dose-only effect, or another doubt; inactive = no such curve, though single readings can be large; an effect the other way counts as inactive or inconclusive.

SMILES	MCF10A rereplic	IL-1B inflam inh	SW480 rerep	RORg inh	Gal4-VP16 FLuc
CCCN1C(=O)S/C(=C\c2ccc(N3CCOCC3)o2)C1=O	15.8µM*	-98.4*	3.66µM*	5.62µM*	4.47µM*
CC1(C)N([O-])c2cc([N+](=O)[O-])ccc2[N+]1=O	-2.2%	15.3	-13.7%	20µM*	?
OCC1OC(c2ccc3c(c2)OCO3)C=CC1Oc1cc(Cl)cc(Cl)c1 (stereo not given)	nt	nt	nt	8.1%[10 µM]	-8.0%[10 µM]
Cc1oc(-c2ccc(Cl)cc2)nc1CN1CCC(C(=O)N2CCN(Cc3ccccc3)CC2)CC1	12.5%	-59.8*	?	-9.3%	-3.1%
CCCN1C(=O)S/C(=C\c2ccc(N3CCOCC3)cc2C)C1=O	nt	nt	nt	-21.5%	-9.3%
CC(C)CCN1C(=O)c2cccc3c(N)ccc(c23)C1=O	14.6µM*	-6.0	23.1µM*	nt	nt
CC(=O)c1cc(NC(=O)c2ccc(C)cc2)c(=O)oc1/C=C/N(C)C	16.7%	-0.2	-0.3%	?	-12.0%
CCOc1ccccc1NC(=O)CCNC(=O)N1CC(=O)Nc2ccccc21	nt	14.0	nt	nt	nt
Cc1ccccc1NC(=S)N=Nc1c(O)n(C)c2ccc(S(=O)(=O)N3CCOCC3)cc12	1.2%	-12.6	?	0.316µM*	0.794µM*
O=C(Cc1ccc(Cl)cc1)Nc1ccccc1N1CCN(C(=O)c2ccccc2)CC1	18.4µM*	?	?	-28.7%	-17.7%
Cc1ccccc1OCCC(=O)N(CC(C)C)c1c(N)n(Cc2ccccc2)c(=O)[nH]c1=O	0.0%	0.0	-24.1%	nt	nt
CC(=O)C1=C(c2ccccc2)NC(=S)NC1c1cc(Cl)c(OC(C)C)c(Cl)c1 (stereo not given)	?	?	10.3%	7.08µM*	5.01µM*
CC(=O)c1sc2c(c1OC(=O)c1ccc(Cl)cc1Cl)c(=O)n(-c1ccccc1)c(=S)n2-c1ccccc1	?	-60.2*	4.0%	21.5%	1.1%
O=C(NC(Cc1cn(Cc2ccccc2)cn1)C(=O)O)OCC1c2ccccc2-c2ccccc21 (stereo not given)	nt	-7.3	nt	nt	nt
Cc1nc(N)ncc1CCC1OCCO1	nt	3.6	nt	nt	nt
Nc1cccc(C(=O)Nc2ccc3nc(-c4cccnc4)[nH]c3c2)c1	-43.0%	-15.2	-0.6%	-3.7%	-16.0%
CCN(CC(=O)Nc1c(F)cccc1F)C(=O)Cc1ccc(S(=O)(=O)N2CCOCC2)s1	-0.8%	5.7	-3.2%	nt	nt
O=C(CCS(=O)(=O)c1ccc(F)cc1)Nc1nnc(-c2cccs2)o1	?	-64.8*	?	nt	nt
Cc1cccc(NC(=S)NNC(=O)c2csc(C)c2)c1	-3.0%	3.6	0.5%	5.01µM*	?
Cc1ccc(Nc2nc3ccccc3nc2-n2nc(C)cc2C)cc1	?	5.3	0.9%	34.3%	-3.4%
CCCCCN=c1ccn(Cc2ccccc2)c2ccccc12	nt	nt	nt	15.8µM*	-5.1%
CC(=O)Nc1cc(-c2ccccc2)cn2c(-c3cccc(C(C)=O)c3)cnc12	nt	-2.7	nt	nt	nt
O=[N+]([O-])c1cccc(-c2cc(-c3cc(Br)ccc3O)[nH]n2)c1	14.3%	-89.0*	?	7.08µM*	11.2µM*
Cn1c(OCc2cccnc2)nc2c1c(=O)n(Cc1ccc(Br)cc1)c(=O)n2C	16.3%	-52.5*	-2.2%	3.55µM*	?
FC(F)(F)c1cccc(NC(=S)Nc2ccc(Cl)cc2Cl)c1	5.7%	-70.5*	2.8%	?	-25.3%
SMILES	MCF10A rereplic	IL-1B inflam inh	SW480 rerep	RORg inh	Gal4-VP16 FLuc
CCC(CC)C(=O)N(C)c1c(C)nc2c(OCc3ccc(F)c(F)c3)cccn12	nt	17.1	nt	nt	nt
CCC(C)N1CCN(S(=O)(=O)Cc2ccccc2)CC1 (stereo not given)	0.4%	-5.5	-7.9%	-19.6%	5.5%
CC1CCCC(C)N1C(=O)COC(=O)Cc1ccc(F)cc1 (stereo not given)	6.8%	-13.8	-3.5%	-2.0%	23.0%
COc1cccc(C(O)c2nc(-c3cccc(C(F)(F)F)c3)cs2)c1 (stereo not given)	nt	14.4	nt	nt	nt
CC1(C)CC(=O)C2=C(C1)O[C@@]1(CCCCN3C(=O)c4ccccc4C3=O)Cc3cc(C#N)ccc3C2O1	nt	nt	nt	9.3%[10 µM]	-10.9%[10 µM]
COc1ccc(C(NC(=O)c2ccco2)c2ccc(OC)c(OC)c2)cc1 (stereo not given)	25.9%	-18.1	0.3%	-2.1%	-6.6%
COC(C(=O)Nc1ccnn1C1CCN(Cc2ccc(CO)o2)CC1)c1ccccc1 (stereo not given)	-7.5%	-4.5	-7.2%	27.5%	5.1%
CN(C)c1ncc2nc(CCc3ccccc3)c(=O)n(-c3ccccc3)c2n1	nt	nt	nt	2.0%	-6.9%
CC(C)(C)OC(=O)N1CCCC(C(=O)Nc2cccc(C(=O)N3CCCCC3)c2)C1 (stereo not given)	-16.9%	-21.7	-17.1%	nt	nt
Nc1nn(-c2ccccc2)c(N)c1N=Nc1ccccc1	5.8µM*	15.1	5.17µM*	-12.1%	-0.3%
COc1cc(C2NC(=S)NC(c3ccccc3)=C2C(C)=O)cc(Cl)c1OCC(=O)O (stereo not given)	-21.1%	5.0	-4.1%	-1.7%	-4.5%
CCC1=NN(C(=O)Cc2ccc([N+](=O)[O-])cc2)C(O)(C(F)(F)F)C1 (stereo not given)	-1.0%	0.0	3.2%	?	9.9%
ClCc1nnc(-c2cc3c(s2)CCCC3)o1	?	-104.8*	169.8%	6.31µM*	?
c1ccc(CSc2ncnc3c2ncn3C2CCCCO2)cc1 (stereo not given)	-9.4%	-50.3*	-29.6%	nt	nt
CCCNC(=O)C1(C)CCN(C(=O)Cc2ccc3ccccc3c2)C1 (stereo not given)	nt	0.0	nt	nt	nt
Fc1cccc(Cl)c1CSc1nnc(COc2cccc3cccnc23)o1	0.6%	-50.5*	-2.5%	5.1%	-10.0%
Cc1ccc(/C=C/C(=O)c2ccccc(=O)c2O)cc1C	20.6µM*	-81.1*	?	2.82µM*	3.55µM*
CCOC(=O)C1(CCOC)CCN(C/C=C/c2ccccc2OC)CC1	1.4%	0.0	7.3%	nt	nt
CCOc1ccc2[nH]c(=O)c(CN(CCN3CCCC3)C(=S)Nc3ccccc3OC)cc2c1	-1.5%	-62.1*	-1.3%	2.4%	-3.8%
Cc1noc(C)c1-c1nc(NCCN2CCOCC2)c2ccccc2n1	nt	nt	nt	-41.1%	5.9%
Cc1ccc(-c2nc(-c3ccncc3)no2)cc1	-1.6%	-2.6	-11.0%	14.1µM*	?
Nc1ccc2oc(=O)ccc2c1I	nt	nt	nt	6.6%	-8.7%
Cc1cc(NS(=O)(=O)c2ccc(NC(=O)c3c(F)c(F)c(F)c(F)c3F)cc2)nc(C)n1	?	-20.2	0.2%	-18.4%	0.3%
O=C(NCC1CCCO1)NC12CC3CC(CC(C3)C1)C2 (stereo not given)	3.7%	15.3	12.9%	8.0%	4.8%
CNCCNC[C@H](Cc1cccc2ccccc12)NCCc1ccccc1	-4.2%	?	-8.7%	nt	nt
OC(CSc1nnnn1-c1ccccc1)Cn1c2ccccc2c2ccccc21 (stereo not given)	nt	-21.7	nt	nt	nt
COc1cccc(C(O)c2ncc(-c3ccc(C(F)(F)F)cc3)[nH]2)c1 (stereo not given)	nt	11.4	nt	nt	nt
